According to PubChem BioAssay (NCI):
Compounds without any hit were thinned out: in the full panel of roughly 79,000, 15% have a hit. Calls of active or inactive are those of the source. Rule as the data show it: active = growth inhibition above about 70%; inactive = the rest.

What was measured:
[1] = NCI Yeast Anticancer Drug Screen. Data for the rad52 strain (AID 147);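 also: 0% = growth of vehicle-treated control cultures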; conditions: S. cerevisiae rad52 mutant growth inhibition, hits give high values
Outline: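 Growth of repair-deficient yeast cells was compared between compound-treated and vehicle-treated cultures to give percent inhibition.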

[2] = NCI Yeast Anticancer Drug Screen. Data for the rad50EPP+ strain (AID 151);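 also: 0% = growth of vehicle-treated control cultures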; conditions: S. cerevisiae rad50 mutant strain, hits give high values
Outline: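 Measured: growth inhibition of rad50EPP+ yeast. Reference: vehicle-treated controls. Screen uses strains with defined genetic alterations in DNA damage repair or cell cycle control.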

[3] = NCI Yeast Anticancer Drug Screen. Data for the mgt1 strain (AID 153); conditions: S. cerevisiae mgt1 mutant growth inhibition, hits give high values
Outline: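 Compounds were applied to mgt1 mutant yeast, and growth was then compared against vehicle-treated control cultures to give percent inhibition.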

[4] = NCI Yeast Anticancer Drug Screen. Data for the rad50 strain (AID 155);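 also: 0% = growth of vehicle-only cultures of the same strain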; conditions: S. cerevisiae rad50 strain growth inhibition, hits give high values
Outline: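 Vehicle-treated cultures provide the reference for the growth inhibition reported for compound-exposed, repair-deficient yeast.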

[5] = NCI Yeast Anticancer Drug Screen. Data for the mec2-1 strain (AID 157); conditions: S. cerevisiae mec2-1 strain, hits give high values
Outline: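 Compounds were applied to mec2-1 yeast cells. Their growth was then compared with that of vehicle-treated cultures to give growth inhibition.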

[6] = NCI Yeast Anticancer Drug Screen. Data for the rad14 strain (AID 159);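 also: 0% = growth of vehicle-treated control cultures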; conditions: S. cerevisiae rad14 strain growth inhibition, hits give high values
Outline: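 Inhibition of growth is reported for a repair-deficient yeast mutant following compound treatment, calculated relative to cultures that received vehicle.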

[7] = NCI Yeast Anticancer Drug Screen. Data for the sgs1 mgt1 strain (AID 161);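 also: 0% = growth of cultures given vehicle only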; conditions: S. cerevisiae sgs1 mgt1 strain, hits give high values
Outline: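 Compounds are added to genetically altered yeast, and growth is compared with cultures given vehicle alone to give percent inhibition.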

[8] = NCI Yeast Anticancer Drug Screen. Data for the CLN2oe strain (AID 163);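 also: 0% = growth of vehicle-only control cultures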; conditions: S. cerevisiae CLN2oe strain, hits give high values
Outline: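 Cells of an engineered yeast line with disturbed cell-cycle regulation are treated with compound. Inhibition of growth is then calculated relative to the vehicle-treated reference.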

[9] = NCI Yeast Anticancer Drug Screen. Data for the cln2 rad14 strain (AID 165);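 also: 0% = growth equal to vehicle treated cultures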; conditions: S. cerevisiae cln2 rad14 strain, hits give high values
Outline: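 Strain: cln2 rad14 yeast, altered in cell cycle control and DNA damage repair. Read-out: growth inhibition vs vehicle.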

[10] = NCI Yeast Anticancer Drug Screen. Data for the bub3 strain (AID 167); conditions: S. cerevisiae bub3 mutant strain, hits give high values
Outline: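 Mutant yeast screening strain plus compound; vehicle-treated cultures serve as the 0% inhibition reference.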

[11] = NCI Yeast Anticancer Drug Screen. Data for the wt2 strain (AID 169); conditions: S. cerevisiae wt2 strain growth inhibition, hits give high values
Outline: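 Growth of compound-treated yeast is measured and expressed as inhibition relative to vehicle-only controls.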

[12] = NCI Yeast Anticancer Drug Screen. Data for the sgs1 strain (AID 173);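 also: 0% = growth of vehicle-only control cultures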; conditions: S. cerevisiae sgs1 mutant, hits give high values
Outline: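 Strain with an altered DNA repair or cell cycle pathway exposed to compound. Growth then measured. Value = inhibition versus vehicle control.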

[13] = NCI Yeast Anticancer Drug Screen. Data for the mlh1 rad18 strain (AID 175); conditions: S. cerevisiae mlh1 rad18 strain growth inhibition, hits give high values
Outline: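 A repair-deficient yeast strain is exposed to test compound, and growth is scored relative to vehicle-treated controls.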

[14] = NCI Yeast Anticancer Drug Screen. Data for the rad18 strain (AID 177); conditions: S. cerevisiae rad18 mutant growth inhibition, hits give high values
Outline: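 DNA-repair-defective yeast; compound treatment; growth inhibition scored against vehicle.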

[15] = at 5.0 µM (retest, dose inferred, filed as 0.5)
[16] = at 50.0 µM (retest, dose inferred, filed as 5.0)

Measured: growth inhibition

C[N+](C)(C)CC1CCCC(C[N+](C)(C)C)C1=O (stereo not drawn)
active: [1]; at 100.0 µM 96% | [2]; at 100.0 µM 99% | [3]; at 100.0 µM 99% | [4]; at 50.0 µM 91.8% | [4]; at 100.0 µM 99% | [5]; at 50.0 µM 99.8% | [5]; at 100.0 µM 98% | [6]; at 100.0 µM 99% | [10]; at 50.0 µM 89.2% | [10]; at 100.0 µM 99% | [11]; at 100.0 µM 94% | [12]; at 100.0 µM 99% | [13]; at 50.0 µM 97.2% | [14]; at 33.0 µM 93% | [14]; at 100.0 µM 98%
inactive: [1]; at 1.2 µM 0% | [1]; at 3.7 µM 1% | [1]; at 11.0 µM 9% | [1]; at 33.0 µM 34% | [2]; at 1.2 µM -3% | [2]; at 3.7 µM 3% | [2]; at 11.0 µM 13% | [2]; at 33.0 µM 64% | [3]; at 1.2 µM 0% | [3]; at 3.7 µM 2% | [3]; at 11.0 µM 5% | [3]; at 33.0 µM 27% | [4]; at 1.2 µM 2% | [4]; at 3.7 µM -18% | [4]; [15] 1% | [4]; at 11.0 µM 37% | [4]; at 33.0 µM 63% | [4]; [16] 35% | [5]; at 1.2 µM 1% | [5]; at 3.7 µM 5% | [5]; [15] 6% | [5]; at 11.0 µM 10% | [5]; at 33.0 µM 25% | [5]; [16] -19% | [6]; at 1.2 µM -1% | [6]; at 3.7 µM 0% | [6]; at 11.0 µM 8% | [6]; at 33.0 µM 38% | [7]; [15] 3% | [7]; [16] 50% | [7]; at 50.0 µM 68.3% | [8]; at 1.2 µM 0% | [8]; at 3.7 µM 1% | [8]; at 11.0 µM 6% | [8]; at 33.0 µM 12% | [8]; at 100.0 µM 24% | [9]; [15] 6% | [9]; [16] 21% | [9]; at 50.0 µM 25.5% | [10]; at 1.2 µM -1% | [10]; at 3.7 µM 4% | [10]; [15] -45% | [10]; at 11.0 µM 4% | [10]; at 33.0 µM 44% | [10]; [16] 41% | [11]; at 1.2 µM -3% | [11]; at 3.7 µM 7% | [11]; at 11.0 µM 2% | [11]; at 33.0 µM 5% | [12]; at 1.2 µM -1% | [12]; at 3.7 µM 3% | [12]; at 11.0 µM 15% | [12]; at 33.0 µM 64% | [13]; [15] 8% | [13]; [16] 62% | [14]; at 1.2 µM 1% | [14]; at 3.7 µM 13% | [14]; at 11.0 µM 44%
